Measurements published in ChEMBL document CHEMBL3988442, “University of Dundee, Small-Polar-MMV Screening Library” (2021).
About 13,000 (27%) of roughly 48,000 compounds showed an effect of 50% or more. The list shows a part of the results.

System: Wolbachia pipientis
Assay: Anti-Wolbachia Cell-Based Screen
Assay type: functional
Parameters: scale not given: in the data most compounds retested in dose-response had high values
Conditions: 5 µM

SMILES | Percent Effect
O=C1NCC2(CCCN(Cc3ccccc3OCCO)C2)O1 (stereo not drawn) | -12.98%
O=C(Cn1ccc2ccccc21)NCc1cc(N2CCOCC2)ncn1 | -2.844%
COCCNC(=O)NCCn1nc(C(F)(F)F)n(C)c1=O | 0.0676%
CCO[C@H]1CN(C(=O)c2ccc3c(c2)OCO3)[C@@H]2COC[C@H]12 | 0.5362%
CC(C)CCN1C2(CCN(c3ncccn3)C2)c2ccccc2S1(=O)=O (stereo not drawn) | 105.2%
COCCC(=O)N1CC[C@H]2C(=O)N(c3ccsc3)CCO[C@H]2C1 | -5.602%
CN(C)C(=O)[C@H]1CCS(=O)(=O)[C@@H]2CN(c3ncccn3)C[C@H]12 | 99.37%
Cc1csc(C2CCCCN2C(=O)CN(C)C(C)C)n1 (stereo not drawn) | 91.31%
CC(C)CN1C(=O)CC[C@H]2CN(C(=O)c3ncc[nH]3)CC[C@H]21 | 5.326%
O=C(Nc1ccc(CC(=O)N2CCCC2)cc1)NC1CC1 | 116.7%
CC1CCCCN1Cc1ccc(-c2ccccc2C(=O)O)cc1 (stereo not drawn) | -6.204%
COCCCC1(CO)CCCN(CCc2ccccc2)C1 (stereo not drawn) | -12.43%
Cc1cc(N2CCC(NC(=O)CCC3CCCO3)CC2)nc(C)n1 (stereo not drawn) | 7.946%
CC(=O)N1CCCN(C(=O)CCc2c(C)noc2C)CC1 | -13.07%
Cc1cc(C)nc(N2CC=C[C@@H]2C(=O)NCc2ccc3c(c2)OCO3)n1.Cl | 87.31%
Cc1ccc(CN2C[C@H]3C[C@H](C(=O)NCc4cccnc4)[C@@H](C2)O3)cc1 | 0.7721%
O=C(NC1CCN(C2CC2)CC1)c1cc(Cl)ccc1-n1cnnn1 | -15.3%
O=C(NCCCn1ccnc1)c1csc2c1CCCC2 | 4.867%
CCN(C)C(=O)c1cccc(S(=O)(=O)NCCc2csc(N)n2)c1 | -2.209%
CCS(=O)(=O)N1CCCC(c2nccn2Cc2cccnc2)C1 (stereo not drawn) | -2.411%
CCS(=O)(=O)N1CCN(C(=O)c2ccc(Cn3cc(Br)cn3)cc2)CC1 | -241.9%
O=C(NC1CC1)C1CCc2nnc(-c3cccc(C(F)(F)F)c3)n21 (stereo not drawn) | 107.7%
CC(C(=O)NCc1ccc(-n2cncn2)nc1)n1ccnc1 (stereo not drawn) | -4.71%
CN(C)C(=O)N1CCN(Cc2noc(Cc3ccccc3)n2)CC1 | -7.499%
COc1ccccc1-c1cc(C(=O)N(C)C)nc2c1cnn2C | 124.6%
Cc1nc(CN2CCC3(CCCO3)CCC2=O)no1 (stereo not drawn) | 31.71%
COc1cc(NCC(c2ccccn2)N2CCOCC2)ncn1 (stereo not drawn) | -14.18%

SMILES | Percent Effect
Cc1ccc(C(=O)NC2CCN(C(C)C)C2)c(=O)[nH]1 (stereo not drawn) | 89.09%
Cc1nc(C2CCCN2Cc2nc(C)c(C)o2)no1 (stereo not drawn) | -0.5484%
CN(Cc1nccn1C)C(=O)c1cccc(CCC(C)(C)O)c1 | -1.939%
CN(Cc1nc2ccccc2s1)C1CCCN(c2cccnn2)C1 (stereo not drawn) | 143.8%
O=C(CC1CC1)N1CCC2(CC1)CC(Oc1ccccc1)CO2 (stereo not drawn) | -7.215%
CC(C)c1ccc(CCC(=O)N(C)C2CCN(C)C2=O)cc1 (stereo not drawn) | -1.182%
CC(=O)N1CCN(c2ccccc2CNc2ccc(C)cn2)CC1 | 1.224%
CCc1noc(CSc2n[nH]c(-c3ccccn3)n2)n1 | -7.886%
CCc1ccc(CNc2cc(-c3ccoc3C)nn2CCO)o1 | -16.42%
COCCC(=O)Nc1nccn1Cc1ccc(Br)cc1 | -0.6439%
CCCn1ncc(C(=O)N(C)Cc2cc(C3CC3)[nH]n2)c1C | 103.9%
COc1cccc(CNc2c(C)cnc3c2c(=O)n(C)c(=O)n3C)c1 | -20.05%
NC(=O)c1cc2c(nc1N1C[C@H]3OC(=O)N(C4CCCC4)[C@H]3C1)CCC2 | 94.23%
CN1CCN(CC2CC2)C(=O)C12CCN(c1nccs1)CC2 | -15.71%
O=C(c1c[nH]cn1)N1CCCn2c(nnc2Cn2cccc2)C1 | 4.942%
O=C(NCc1ccco1)c1cc(N2CC[C@@H](O)C2)ccn1 | 15.64%
CCOc1cc(CNc2cc(-c3nc(C)no3)ccn2)ccc1OC | -0.8232%
CCc1c(C)nc2n(c1=O)CC(C(=O)Nc1ncccc1C)CS2 (stereo not drawn) | 124.5%
COCC(=O)NC[C@@]1(COc2cnccn2)C[C@@H](O)[C@@H](O)C1.Cl | -5.232%
CN(C)CC1COCCN1C(=O)C1(c2cccs2)CCCC1.O=CO (stereo not drawn) | -9.313%
Cc1noc(C(C)C)c1C(=O)NCc1cccnc1 | 107.3%
O=C1CCC2(CCN(c3ncc(F)cn3)CC2)N1CCN1CCCC1 | 20.59%
Cc1ccc(-c2nc(C(=O)N(C)CC(=O)N3CCCC3)cs2)c(C)c1 | 2.536%
CCc1nc(C2CCCN2C(=O)Cc2cccs2)no1 (stereo not drawn) | 95.79%
Cc1ccc2nc(C)cc(C(=O)NCc3csc(N(C)C)n3)c2c1 | -3.48%
CC(C)CC1(C(=O)NCc2nncn2C2CC2)CCC1 | -7.53%
